In PubChem BioAssay (NCATS):
Several values for one entry are separate records, joined by “and”; a condition that tells them apart may be missing. Identical values can stand only once. Results filed as inconclusive are left out. Activity calls are given as the source filed them. Calls follow the shape of the dose curve; as a rule, active = well fitted curve in the direction sought with a large enough effect; inconclusive = small, poorly fitted or top-dose-only effect, or another doubt; inactive = no such curve, though single readings can be large; an effect the other way counts as inactive or inconclusive. Where a SMILES comes first, the peptide text is derived from it. Bridges are numbered along the chain shown (N, C = ends). [ ]: non-standard residue; d: D form. The star is where a group is joined. X1 = CCC(C)C(N)C1=NC(C(=O)*)CS1; dOrn = NCCC[C@@H](N)C(=O)O

Columns and labels:
[1] = target: Cytochrome P450 3A7 (Homo sapiens) (UniProt P24462); test: Cytochrome P450 family 3 subfamily A member 7 (CYP3A7) small molecule antagonists: luciferase biochemical qHTS assay (AID 1963596); settings: P450-Glo CYP3A7 enzyme luminescence, 1 h; series mostly up to 57.4 µM; also: % is scaled to controls: 0 for no effect and ±100 for the full control effect; nearly all actives have a fitted effect of over 40% in size
Chain of Cytochrome P450 3A7 (Homo sapiens) (P24462 whole entry, looked up): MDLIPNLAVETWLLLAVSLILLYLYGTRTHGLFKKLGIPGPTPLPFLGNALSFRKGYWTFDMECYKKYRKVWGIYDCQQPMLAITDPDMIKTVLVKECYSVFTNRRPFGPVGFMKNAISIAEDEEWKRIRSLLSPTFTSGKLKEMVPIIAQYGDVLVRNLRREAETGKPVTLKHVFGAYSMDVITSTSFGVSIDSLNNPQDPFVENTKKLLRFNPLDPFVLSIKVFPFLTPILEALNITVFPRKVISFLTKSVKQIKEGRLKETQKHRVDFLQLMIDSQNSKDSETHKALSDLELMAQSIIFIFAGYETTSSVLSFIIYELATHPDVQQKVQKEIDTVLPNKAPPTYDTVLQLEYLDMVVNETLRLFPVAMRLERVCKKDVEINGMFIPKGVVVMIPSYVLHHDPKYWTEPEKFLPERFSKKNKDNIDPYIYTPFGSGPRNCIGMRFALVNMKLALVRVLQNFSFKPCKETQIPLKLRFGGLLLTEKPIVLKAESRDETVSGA
Method in brief: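 Compounds were screened in qHTS format for interference with CYP3A7 turnover of a proluciferin substrate. Reactions ran 1 h at room temperature after NADPH regeneration solution was added, then luciferin product was detected by luminescence.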

[2] = Viability qHTS for spleen associated tyrosine kinase inhibitor (SYKi) naive MV4-11 cells (AID 1963823); settings: MV4-11 AML viability, CellTiter-Glo luminescence, 72 h; series mostly up to 45 µM; also: nearly all actives have a fitted effect of over 40% in size; also: potency is read from the fitted curve at half-maximal effect
Method in brief: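 qHTS, SYK inhibitor-naive MV4-11; 500 cells/well; 72 hr compound exposure, 37 C; CellTiter-Glo added, 10 min RT; luminescence read.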

[3] = Viability qHTS for spleen associated tyrosine kinase inhibitor (SYKi) drug resistant MV4-11 cells (AID 1963824); settings: SYKi-resistant MV4-11 viability, CellTiter-Glo, 72 h; series mostly up to 45 µM; also: nearly all actives have a fitted effect of over 35% in size; also: potency is read from the fitted curve at half-maximal effect
Method in brief: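 CellTiter-Glo luminescence, read 10 min after reagent addition, reports viability after a 72 hr compound exposure. Cells are an MV4-11 line made resistant to SYK inhibition, seeded at 500 per well onto compound-containing plates.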

[4] = Cellular viability qHTS for adrenocortical cancer (ACC) cell line SW-13 (AID 1963989); settings: SW-13 ACC cells viability, CellTiter-Glo, 48 h; activity (max response): active compounds read low; also: nearly all actives have a fitted effect of over 65% in size; also: potency is read from the fitted curve at half-maximal effect;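 as to activity (max response): cells grown in serum-free medium with ITS supplement; % is scaled to controls: 0 for no effect and ±100 for the full control effect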
Method in brief: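 Compound titrations (up to 46 uM final, in DMSO) were applied to SW-13 cells for 48 h at 37C/5% CO2. Reading used CellTiter-Glo after 20 min at room temperature; fitted curves yielded IC50 and efficacy.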

[5] = Cellular viability qHTS for adrenocortical cancer (ACC) cell line NCI-H295R (AID 1963990); settings: CellTiter-Glo ATP luminescence, 48 h; series mostly up to 46.1 µM; also: nearly all actives have a fitted effect of over 60% in size; also: potency is read from the fitted curve at half-maximal effect;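 as to activity change, negative = viability loss: 0% = DMSO only wells and -100% = full killing with cytotoxic reference compound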
Method in brief: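 Readout: CellTiter-Glo luminescence, 20 min RT. Exposure: 48 h, 37C/5% CO2. Cells: NCI-H295R, ITS-DMEM serum-free. Range: up to 46 uM. Analysis: 4PL fit, IC50 plus efficacy.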

CC(C)CCCC(C)NCCC(C)C (stereo not drawn)
inactive: Potency [1] | Potency [2] | Potency [3] | activity (max response) [4] -7.26% | Potency [5]

COc1cc2c(cc1OC(C)C)[C@H](c1ccc(Cl)cc1)N(c1ccc(N(C)CC3CCC(N4CCN(C)C(=O)C4)CC3)cc1)C(=O)C2 (stereo partly drawn)
inactive: Potency [1]
active: Potency [2] 11.8 µM | Potency [3] 9.2 µM and 8.33 µM | Potency [4] 25.1 µM

CCCNC(=O)NS(=O)(=O)c1ccc(Cl)cc1
inactive: Potency [1] | Potency [2] | Potency [3] | activity (max response) [4] -2.41% | Potency [5]

O=C(O)CN(CCOCCOCCN(CC(=O)O)CC(=O)O)CC(=O)O
inactive: activity change, negative = inhibition [1] 3.38% [at 0.91 µM] | viability (% of control) [2] 65.2% [at 0.588 µM] | viability, % of control [3] 96.9% [at 0.588 µM] | activity (max response) [4] -1% | activity change, negative = viability loss [5] -8.55% [at 0.587 µM]

CC(C)NC(=O)c1ccc(C=O)cc1
inactive: Potency [1] | Potency [2] | Potency [3] | activity (max response) [4] 10.9% | Potency [5]

CCc1cccc2c(CCO)c[nH]c12
inactive: Potency [1] | Potency [2] | Potency [3] | activity (max response) [4] 12.9%

CC(C)(C)C(=O)OCOC(=O)C1N2C(=O)CC2S(=O)(=O)C1(C)C (stereo not drawn)
inactive: Potency [1] | Potency [2] | Potency [3] | activity (max response) [4] 14.5%

Cn1c([N+](=O)[O-])cnc1COC(N)=O
inactive: Potency [1] | Potency [2] | Potency [3] | activity (max response) [4] -4.89% | Potency [5]

O=C(O)C1CCC1
inactive: Potency [1] | Potency [2] | Potency [3] | activity (max response) [4] 11.6% | Potency [5]

CC(=O)N/N=C/c1ccc([N+](=O)[O-])o1
active: Potency [2] 18.8 µM | Potency [3] 23.7 µM
inactive: Potency [1] | activity (max response) [4] 2.1%

CNCc1ccc(C)c(NC(=O)c2ccc(Nc3nc(-c4ccccc4)c4ccccc4n3)cc2)c1
inactive: Potency [1]
active: Potency [2] 7.42 µM | Potency [3] 7.42 µM | Potency [4] 28.2 µM | Potency [5] 6.31 µM

Cc1nn(Cc2ccccc2Cl)c(C)c1CN(C)CC(O)COc1ccc(Cl)cc1 (stereo not drawn)
active: Potency [2] 14.8 µM | Potency [3] 7.42 µM | Potency [4] 25.1 µM | Potency [5] 17.8 µM
inactive: Potency [1]

Cc1cccc(C)c1NC(=O)CN1CCCCCC1
inactive: Potency [1] | Potency [2] | Potency [3] | activity (max response) [4] 6.22% | Potency [5]

O=C(NCCN1CCOCC1)c1ccc(Cl)cc1
inactive: Potency [1] | Potency [2] | Potency [3] | activity (max response) [4] 1.07% | Potency [5]

CCC(C)C(N)C1=NC(C(=O)N[C@@H](CC(C)C)C(=O)N[C@H](CCC(=O)O)C(=O)N[C@H](C(=O)N[C@H]2CCCCNC(=O)[C@H](CC(N)=O)NC(=O)[C@@H](CC(=O)O)NC(=O)[C@H](Cc3cnc[nH]3)NC(=O)[C@@H](Cc3ccccc3)NC(=O)[C@H]([C@@H](C)CC)NC(=O)[C@@H](CCCN)NC2=O)[C@@H](C)CC)CS1 (stereo partly drawn) (X1-L[dE]IK[dOrn]I[dF]H[dD]N; lactam 4-C)
inactive: Potency [1] | Potency [2] | Potency [3] | activity (max response) [4] -8.42% | Potency [5]

CCCc1ncc(C[n+]2ccccc2C)c(N)n1
inactive: Potency [1] | Potency [2] | Potency [3] | activity (max response) [4] -17.3%

O=C(O)Cc1sc(-c2ccccc2)nc1-c1ccc(Cl)cc1
inactive: Potency [1] | Potency [2] | Potency [3] | activity (max response) [4] 0.388% | Potency [5]

C[n+]1ccccc1/C=N/O
inactive: Potency [1] | Potency [2] | Potency [3] | activity (max response) [4] 3.67% | Potency [5]

CC(C)[C@@H]1CC[C@@H](C)CC1=O
inactive: Potency [1] | Potency [2] | Potency [3] | activity (max response) [4] 11.9% | Potency [5]

CC(O)COc1ccccc1 (stereo not drawn)
inactive: Potency [1] | Potency [2] | Potency [3] | activity (max response) [4] 5.91% | Potency [5]

CCN(CC)CCNC(=O)c1cc(Cl)c(N)cc1OC
inactive: Potency [1] | Potency [2] | Potency [3] | activity (max response) [4] -0.158% | Potency [5]

O=C(O)CCCC[P+](c1ccccc1)(c1ccccc1)c1ccccc1
inactive: Potency [1] | Potency [2] | Potency [3] | activity (max response) [4] 2%

CC(C(=O)O)c1ccc(CC2CCCC2=O)cc1 (stereo not drawn)
inactive: Potency [1] | Potency [2] | Potency [3] | activity (max response) [4] 7.96%

CCOC(=O)c1cccnc1
inactive: Potency [1] | Potency [2] | Potency [3] | activity (max response) [4] 14.3% | Potency [5]

COc1cc(C=O)ccc1O
inactive: Potency [1] | Potency [2] | Potency [3] | activity (max response) [4] 3.08% | Potency [5]

COC(=O)c1cc(Cl)ccc1OC
inactive: Potency [1] | Potency [2] | Potency [3] | activity (max response) [4] -2.06% | Potency [5]

Cc1cccc(-c2nn3c(c2-c2ccnc4ccc(C(N)=O)cc24)CCC3)n1
inactive: Potency [1] | Potency [2] | Potency [3] | activity (max response) [4] 14.6% | Potency [5]
